Assay [1] deals with T1, ETS1 (UniProt P14921).
T1 sequence: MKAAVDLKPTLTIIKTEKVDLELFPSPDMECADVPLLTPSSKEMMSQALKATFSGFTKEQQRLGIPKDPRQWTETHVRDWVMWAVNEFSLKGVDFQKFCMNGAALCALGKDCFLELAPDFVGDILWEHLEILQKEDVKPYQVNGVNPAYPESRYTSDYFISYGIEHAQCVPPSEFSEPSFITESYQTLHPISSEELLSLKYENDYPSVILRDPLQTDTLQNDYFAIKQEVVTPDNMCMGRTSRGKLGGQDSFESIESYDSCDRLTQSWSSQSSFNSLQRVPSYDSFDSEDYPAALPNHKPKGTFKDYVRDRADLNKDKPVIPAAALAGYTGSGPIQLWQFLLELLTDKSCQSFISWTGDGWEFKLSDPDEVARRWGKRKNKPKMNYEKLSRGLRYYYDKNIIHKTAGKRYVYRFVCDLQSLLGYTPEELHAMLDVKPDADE
Nature of the assay: ETS1 binding intensity (PBM fluorescence), ETS1 alone (arbitrary fluorescence units); higher = stronger binding. The settings on record: ETS1 concentration 1 nM; RUNX1 concentration 0 nM.

For assay [2], the target named is RUNX1 (UniProt Q01196). Kind of assay: RUNX1 binding intensity (PBM fluorescence), RUNX1 alone (arbitrary fluorescence units); higher = stronger binding. The settings on record: RUNX1 concentration 2 nM; ETS1 concentration 0 nM. As for the experimental part:
(§1)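 Cooperative gcPBM on 36-bp genomic probes with neighbouring ETS1 and RUNX1 sites. Recombinant human RUNX1 (2 nM) was incubated alone or with ETS1 (25 nM) and detected with anti-RUNX1 antibody plus Alexa488 secondary. Values are medians over 4 replicate spots; the RUNX1+ETS1 data were normalised to the RUNX1-only data. The probes sit in constant array flanks that are not printed.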

Assay [3] concerns the target T1, ETS1. Kind of assay: ETS1 binding intensity (PBM fluorescence) in presence of RUNX1, normalised to ETS1-only experiment (arbitrary fluorescence units); higher = stronger binding. Particulars: ETS1 concentration 1 nM; RUNX1 concentration 25 nM.
Assay [4] deals with RUNX1 (UniProt Q01196). Nature of the assay: RUNX1 binding intensity (PBM fluorescence) in presence of ETS1, normalised to RUNX1-only experiment (arbitrary fluorescence units); higher = stronger binding. Particulars: RUNX1 concentration 2 nM; ETS1 concentration 25 nM. As for the experimental part: as §1
Chain of RUNX1 (Q01196 whole entry): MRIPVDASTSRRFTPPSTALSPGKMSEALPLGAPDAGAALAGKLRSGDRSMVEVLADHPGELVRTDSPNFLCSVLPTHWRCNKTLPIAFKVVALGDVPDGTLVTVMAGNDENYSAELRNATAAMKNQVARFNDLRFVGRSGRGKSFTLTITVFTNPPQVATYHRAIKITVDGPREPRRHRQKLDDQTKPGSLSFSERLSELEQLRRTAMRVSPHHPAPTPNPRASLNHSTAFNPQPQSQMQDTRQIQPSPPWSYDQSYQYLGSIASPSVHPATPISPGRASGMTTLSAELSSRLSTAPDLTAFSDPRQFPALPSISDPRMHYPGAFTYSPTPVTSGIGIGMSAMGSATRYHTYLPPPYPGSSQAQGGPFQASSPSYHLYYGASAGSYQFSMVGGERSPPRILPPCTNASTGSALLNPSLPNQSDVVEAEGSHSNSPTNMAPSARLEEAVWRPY
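Wherever RUNX1 binding intensity (PBM fluorescence) in presence of ETS1, normalised to RUNX1-only experiment is given: Full-length recombinant human ETS1 or RUNX1 bound to double-stranded 36-bp genomic probes on microarrays, detected by protein-specific primary antibody and Alexa488 secondary, spot fluorescence as median of four replicate spots.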
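Wherever RUNX1 binding intensity (PBM fluorescence), RUNX1 alone is given: Full-length recombinant human RUNX1 bound to double-stranded 36-bp genomic probes on a high-density microarray, scored as Alexa488 fluorescence per spot via anti-RUNX1 antibody, median of four replicate spots.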

As for GATACAGTGCTCAGGAAACCACATGAAACCAGAGTA, the ETS1 binding intensity with ETS1 [1] came out at 451; in the assay with ETS1 [3], 948. Moreover, the RUNX1 binding intensity with RUNX1 [2] is 924; with RUNX1 [4] it was 972.

As for CTGAGACCTCGGGCAGGATGTGGCTTCCCCAGAGTT, the results for the ETS1 binding intensity in the assay with ETS1 [1] and with ETS1 [3] were 4700 and 7460, respectively. Further, the RUNX1 binding intensity with RUNX1 [2] was 684; in the assay with RUNX1 [4] it was 1180.

As to CCCGGGGGCAGGAAATGTCGCCTTACCCACAGCCTT, the ETS1 binding intensity with ETS1 [1] was found to be 2470; with ETS1 [3], 5930. The results for the RUNX1 binding intensity with RUNX1 [2] and with RUNX1 [4] were 873 and 1210, respectively.

For the sequence CAATGGATGGCCACATCCTCACCACAAACTGAGTCA, the ETS1 binding intensity with ETS1 [1] was found to be 368; with ETS1 [3], 647. In addition, the RUNX1 binding intensity is 939 with RUNX1 [2] and 1360 with RUNX1 [4].

For the sequence CCATATCTGGCTTCCTAAGGAGGAACCACAAACCGT, the ETS1 binding intensity with ETS1 [1] was 375; with ETS1 [3], 828. The RUNX1 binding intensity in the assay with RUNX1 [2] was determined as 1040; with RUNX1 [4], 1080.

For CAGCAGCACCTGCATCCGCTGCGGGAGTCCGAGCCG, the ETS1 binding intensity was found to be 515 with ETS1 [1] and 491 in the assay with ETS1 [3]. The RUNX1 binding intensity worked out at 778 with RUNX1 [2] and 1030 with RUNX1 [4].

On to ACCATAAGGACCGGAAGCAGAGACCACACTGGTGCT, for which the ETS1 binding intensity came to 7910 with ETS1 [1] and 12600 in the assay with ETS1 [3]. The RUNX1 binding intensity was 831 in the assay with RUNX1 [2] and 1440 with RUNX1 [4].

Take CCCCTATATCACAGGATGCCGCAAACTAGTAACAGG: the ETS1 binding intensity was 1610 in the assay with ETS1 [1] and 2210 in the assay with ETS1 [3]. In addition, the RUNX1 binding intensity with RUNX1 [2] came out at 827; in the assay with RUNX1 [4], 993.

In the case of TAGCCGTACGGAAATGTTTGTGGTTCTCTGCATCTA, the ETS1 binding intensity with ETS1 [1] came to 647; in the assay with ETS1 [3], 1010. The RUNX1 binding intensity with RUNX1 [2] came out at 912; in the assay with RUNX1 [4], 1230.

On to GACGGGAGCACCGGAAGCGGTCTTTCCCCGAGCGGA, for which the ETS1 binding intensity with ETS1 [1] is 12900; with ETS1 [3], 12500. Also, the results for the RUNX1 binding intensity with RUNX1 [2] and with RUNX1 [4] were 736 and 2370, respectively.

Turning to CACCTCCTACTTCCCCCCGCTGATAACCACCAACCC, the ETS1 binding intensity with ETS1 [1] came to 1700; with ETS1 [3], 1790. Moreover, the RUNX1 binding intensity is 2990 with RUNX1 [2] and 2830 in the assay with RUNX1 [4].

Take TGCCCTGACTTCCTGGTCCTGTGGTCAAGGATGGGG: the ETS1 binding intensity stood at 1340 with ETS1 [1] and 2810 with ETS1 [3]. The RUNX1 binding intensity in the assay with RUNX1 [2] stood at 889; in the assay with RUNX1 [4], 2000.

As to CCCCGCCTCTTCCGCTTCTGTGGTCTGATCTGCCTG, the results for the ETS1 binding intensity in the assay with ETS1 [1] and with ETS1 [3] were 704 and 1040, respectively. In addition, the RUNX1 binding intensity with RUNX1 [2] is 1250; with RUNX1 [4], 3860.

On to TCTGGGACAGGAAAGACTTGTGGTTACTGCTGTTGA, for which the ETS1 binding intensity was 808 with ETS1 [1] and 4470 with ETS1 [3]. Also, the RUNX1 binding intensity with RUNX1 [2] stood at 1390; with RUNX1 [4], 3160.

As for TGTAAGTCACTTCCTGTCGTGGTCAGGTCTCCTCTC, the figures for the ETS1 binding intensity with ETS1 [1] and in the assay with ETS1 [3] were 8260 and 7730, respectively. The RUNX1 binding intensity with RUNX1 [2] was determined as 873; with RUNX1 [4], 2370.

Regarding ATTTTTCCTTCCTTCTCCCGTCCCCGCAGAGTGCAA, the results for the ETS1 binding intensity with ETS1 [1] and in the assay with ETS1 [3] were 507 and 465, respectively. In addition, the RUNX1 binding intensity was determined as 1540 in the assay with RUNX1 [2] and 1520 with RUNX1 [4].

Turning to GCTTGTCTTCCGGTTTCGTCGCCGCCGCAGGCGCAC, the ETS1 binding intensity in the assay with ETS1 [1] is 1730; in the assay with ETS1 [3], 1880. In addition, the RUNX1 binding intensity is 840 in the assay with RUNX1 [2] and 1780 in the assay with RUNX1 [4].

AGCAGGAAGTATGTTGAAAGTCATAACCACAGCAAA: the values for the ETS1 binding intensity with ETS1 [1] and with ETS1 [3] were 908 and 3050, respectively. Besides, the RUNX1 binding intensity is 776 with RUNX1 [2] and 1020 in the assay with RUNX1 [4].

Take GAGAAAAGAGACTGAGGATGTGGTTTGGGGTGTGGG: the results for the ETS1 binding intensity in the assay with ETS1 [1] and with ETS1 [3] were 661 and 6260, respectively. Moreover, the RUNX1 binding intensity in the assay with RUNX1 [2] is 844; with RUNX1 [4] it was 1050.

Consider ACCGGGTGCTGAGGAGGAAGTGGTTGCTATAACCCC, for which the ETS1 binding intensity turned out to be 2350 with ETS1 [1] and 3420 in the assay with ETS1 [3]. Moreover, the RUNX1 binding intensity was determined as 741 with RUNX1 [2] and 1120 with RUNX1 [4].

As for AGGTTGAAAGCACTTCCGCTGCGGCCCCCGTAGGAA, the ETS1 binding intensity with ETS1 [1] turned out to be 3040; with ETS1 [3] it was 3460. Moreover, the RUNX1 binding intensity in the assay with RUNX1 [2] came out at 833; in the assay with RUNX1 [4] it was 1520.

Consider ACACACTGACTTCCTGTTGTGGGAGATAAAGTGTGG, for which the figures for the ETS1 binding intensity with ETS1 [1] and with ETS1 [3] were 2500 and 2780, respectively. Moreover, the RUNX1 binding intensity in the assay with RUNX1 [2] is 698; with RUNX1 [4] it was 1730.

For the sequence ACTCACTTCCGTTTAGCTTATCAACCACCAAGAGAC, the ETS1 binding intensity stood at 1020 with ETS1 [1] and 1060 in the assay with ETS1 [3]. Moreover, the RUNX1 binding intensity in the assay with RUNX1 [2] is 1390; in the assay with RUNX1 [4], 3210.

Consider TCCCCTCTCCCCATCCGCCCGAGACCACAGCCACTC, for which the ETS1 binding intensity with ETS1 [1] worked out at 592; with ETS1 [3], 495. Also, the RUNX1 binding intensity turned out to be 1340 with RUNX1 [2] and 1570 with RUNX1 [4].

Regarding TTTAGACACCGCTTCCTGCCACAAGCCCAAGACTTA, the ETS1 binding intensity is 758 with ETS1 [1] and 839 with ETS1 [3]. In addition, the figures for the RUNX1 binding intensity with RUNX1 [2] and with RUNX1 [4] were 918 and 3470, respectively.

Source of the values: the supplement of paper PMC10681739.
